Source: PubChem BioAssay AID1159580 (chemical genetic matrix, 2015)
Several values for one entry are separate records, joined by “and”; a condition that tells them apart may be missing. Equal values may be shown once. About 2,000 (36%) of roughly 5,500 compounds were called active. About 18% were inconclusive and are not listed. Cut-off read from the data, not from the text of the source: active = normalized growth mostly below about 0.91 (no sharp cut-off); inconclusive = no clear call, values can overlap the other calls; inactive = mostly above about 0.92. The list shows a part of the results.

Assay: chemical genetic growth profiling, strain panel (AID 1159580);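 note: tested at 20 µM; growth read once vehicle control cultures reached saturation at 30 °C; 1 = growth at the plate median or of vehicle wells; lower values mean less growth of the strain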
Settings: S. cerevisiae deletion strains, growth OD

Measured: normalized growth

CC(=O)N[C@@H](Cc1c[nH]c2ccccc12)C(N)=O
inactive: locus YAL013W, strain DEP1, stronger effect = lower value 1.09 | locus YAL021C, strain ccr4, stronger effect = lower value 1 | locus YAL026C, strain drs2, stronger effect = lower value 1 | locus YAL030W, strain snc1, stronger effect = lower value 1.02 | locus YBL061C, strain skt5, stronger effect = lower value 1.02 | locus YBR009C, strain hhf1, stronger effect = lower value 1.01 | locus YBR021W, strain FUR4, stronger effect = lower value 1.02 | locus YBR023C, strain chs3, stronger effect = lower value 1.02 | locus YBR171W, strain sec66, stronger effect = lower value 1.01 | locus YBR229C, strain ROT2, stronger effect = lower value 0.965 | locus YBR231C, strain swc5, stronger effect = lower value 1.02 | locus YBR279W, strain paf1, stronger effect = lower value 1.01 | locus YCL011C, strain gbp2, stronger effect = lower value 1.02 | locus YCL016C, strain dcc1, stronger effect = lower value 1.01 | locus YCL029C, strain bik1, stronger effect = lower value 0.999 | locus YCL061C, strain MRC1, stronger effect = lower value 1.02 | locus YCL069W, strain vba3, stronger effect = lower value 1.02 | locus YCR088W, strain abp1, stronger effect = lower value 1.03 | locus YDL005C, strain med2, stronger effect = lower value 1.04 | locus YDL035C, strain GPR1, stronger effect = lower value 0.985 | locus YDL040C, strain nat1, stronger effect = lower value 1.02 | locus YDL074C, strain BRE1, stronger effect = lower value 0.948 | locus YDL101C, strain DUN1, stronger effect = lower value 0.977 | locus YDL134C, strain PPH21, stronger effect = lower value 0.985 | locus YDL185W, strain tfp1, stronger effect = lower value 0.972 | locus YDL192W, strain arf1, stronger effect = lower value 0.99 | locus YDR001C, strain nth1, stronger effect = lower value 1.01 | locus YDR069C, strain doa4, stronger effect = lower value 1.03 | locus YDR101C, strain arx1, stronger effect = lower value 0.997 | locus YDR137W, strain rgp1, stronger effect = lower value 1.01 | locus YDR150W, strain NUM1, stronger effect = lower value 0.972 | locus YDR159W, strain sac3, stronger effect = lower value 1.03 | locus YDR162C, strain NBP2, stronger effect = lower value 0.945 | locus YDR195W, strain ref2 1.05 | locus YDR297W, strain sur2, stronger effect = lower value 1.03 | locus YDR318W, strain mcm21, stronger effect = lower value 1 | locus YDR334W, strain swr1, stronger effect = lower value 1.01 | locus YDR335W, strain msn5, stronger effect = lower value 1 | locus YDR388W, stronger effect = lower value 1 | locus YDR392W, strain spt3, stronger effect = lower value 0.953 | locus YDR502C, strain sam2, stronger effect = lower value 0.996 | locus YEL003W, strain gim4, stronger effect = lower value 1.01 | locus YEL037C, strain rad23, stronger effect = lower value 1.02 | locus YEL061C, strain CIN8 (second series), stronger effect = lower value 1.02 | locus YEL061C, strain CIN8, stronger effect = lower value 0.99 | locus YER015W, strain faa2, stronger effect = lower value 1.02 | locus YER016W, strain bim1, stronger effect = lower value 1.01 | locus YER110C, stronger effect = lower value 1 | locus YER111C, strain swi4, stronger effect = lower value 1.01 | locus YER155C, strain BEM2 (second series), stronger effect = lower value 1.06 | locus YER155C, strain BEM2, stronger effect = lower value 1.01 | locus YER167W, strain BCK2, stronger effect = lower value 1.01 | locus YFR010W, strain ubp6, stronger effect = lower value 1.02 | locus YGL078C, strain dbp3, stronger effect = lower value 0.994 | locus YGL086W, strain mad1, stronger effect = lower value 1 | locus YGL167C, strain pmr1, stronger effect = lower value 1.01 | locus YGL173C, strain kem1, stronger effect = lower value 1.02 | locus YGL227W, strain vid30, stronger effect = lower value 1.03 | locus YGL240W, strain doc1, stronger effect = lower value 1.05 | locus YGL248W, strain PDE1, stronger effect = lower value 0.986 | locus YGL253W, strain hxk2, stronger effect = lower value 1.01 | locus YGR078C, strain PAC10, stronger effect = lower value 0.97 | locus YGR135W, strain pre9, stronger effect = lower value 0.983 | locus YGR229C, strain SMI1, stronger effect = lower value 0.973 | locus YGR252W, strain gcn5, stronger effect = lower value 1.02 | locus YHR013C, strain ard1, stronger effect = lower value 1.03 | locus YHR027C, strain rpn1, stronger effect = lower value 1.01 | locus YHR030C, strain SLT2, stronger effect = lower value 1 | locus YHR079C, strain IRE1 (second series), stronger effect = lower value 1.01 | locus YHR079C, strain IRE1, stronger effect = lower value 0.99 | locus YHR094C, strain hxt1, stronger effect = lower value 0.995 | locus YHR129C, strain ARP1, stronger effect = lower value 0.994 | locus YHR142W, strain chs7, stronger effect = lower value 1 | locus YHR200W, strain rpn10, stronger effect = lower value 1.01 | locus YIL066C, strain RNR3, stronger effect = lower value 0.973 | locus YIL073C, strain SPO22, stronger effect = lower value 1.06 | locus YIL125W, strain kgd1, stronger effect = lower value 0.989 | locus YIR030C, strain dcg1, stronger effect = lower value 1 | locus YJL092W, strain hpr5, stronger effect = lower value 1.02 | locus YJL095W, strain BCK1 (second series), stronger effect = lower value 1.02 | locus YJL095W, strain BCK1, stronger effect = lower value 0.994 and 1.02 | locus YJL115W, strain asf1, stronger effect = lower value 1.04 | locus YJL129C, strain trk1, stronger effect = lower value 1.08 | locus YJL134W, strain LCB3, stronger effect = lower value 0.997 | locus YJL154C, strain vps35, stronger effect = lower value 1.02 | locus YJL164C, strain tpk1, stronger effect = lower value 1.02 | locus YJL166W, strain qcr8, stronger effect = lower value 1.04 | locus YJL168C, strain set2, stronger effect = lower value 0.994 | locus YJL187C, strain SWE1 (second series), stronger effect = lower value 0.972 | locus YJR043C, strain POL32, stronger effect = lower value 1.05 | locus YJR066W, strain TOR1, stronger effect = lower value 0.923
